Consider six sequences from article PMC7862700, “An all-to-all approach to the identification of sequence-specific readers for epigenetic DNA modifications on cytosine”.

Common to all, as to assay: DAPPL (digital affinity profiling via proximity ligation, sequencing); 10 mM Tris-HCl pH 7.5, 50 mM NaCl, 1 mM DTT, 4% glycerol, room temperature, 30 min; GST-TFs on glutathione beads, 16-mer random dsDNA library, 0.1% formaldehyde crosslink after washing; high values mean tight binding
Holding throughout (settings): protein: recombinant; tags: N-terminal GST; dsDNA, one strand shown

In assay [1] the target is T1, ERF (Homo sapiens, UniProt P50548 1-548).
T1 sequence: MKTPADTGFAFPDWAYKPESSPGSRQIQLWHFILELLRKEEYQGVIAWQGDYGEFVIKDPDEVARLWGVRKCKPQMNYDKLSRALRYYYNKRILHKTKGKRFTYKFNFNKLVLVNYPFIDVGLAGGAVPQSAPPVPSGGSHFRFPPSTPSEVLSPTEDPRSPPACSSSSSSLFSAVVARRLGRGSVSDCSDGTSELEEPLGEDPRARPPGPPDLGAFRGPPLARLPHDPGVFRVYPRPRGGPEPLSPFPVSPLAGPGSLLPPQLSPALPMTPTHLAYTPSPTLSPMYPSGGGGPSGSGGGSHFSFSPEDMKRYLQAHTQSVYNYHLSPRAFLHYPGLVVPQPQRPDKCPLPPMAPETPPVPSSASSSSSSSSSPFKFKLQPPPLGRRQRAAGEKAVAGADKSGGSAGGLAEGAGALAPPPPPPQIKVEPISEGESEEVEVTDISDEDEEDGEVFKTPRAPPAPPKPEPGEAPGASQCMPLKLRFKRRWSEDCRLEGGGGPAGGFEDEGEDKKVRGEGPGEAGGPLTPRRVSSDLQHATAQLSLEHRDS
In short, it runs like this: (§1)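 A tag-only sample was pooled with DNA-barcoded human transcription factors that had been expressed in yeast as GST fusions and captured on glutathione beads. The pools were incubated for 30 min at room temperature with 200 nmole of a random double-stranded 16-mer DNA library in Tris/NaCl/DTT/glycerol buffer, then washed, crosslinked with 0.1% formaldehyde, proximity-ligated (BsaI/T4 ligase, 1 h, 37 °C), PCR-amplified and sequenced on an Illumina NextSeq500. Binding signal is each hexamer's read frequency for a factor divided by its frequency for the tag-only sample.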

Assay [2] concerns the target T2, ETV3L (Homo sapiens, UniProt Q6ZN32 1-361).
T2 sequence: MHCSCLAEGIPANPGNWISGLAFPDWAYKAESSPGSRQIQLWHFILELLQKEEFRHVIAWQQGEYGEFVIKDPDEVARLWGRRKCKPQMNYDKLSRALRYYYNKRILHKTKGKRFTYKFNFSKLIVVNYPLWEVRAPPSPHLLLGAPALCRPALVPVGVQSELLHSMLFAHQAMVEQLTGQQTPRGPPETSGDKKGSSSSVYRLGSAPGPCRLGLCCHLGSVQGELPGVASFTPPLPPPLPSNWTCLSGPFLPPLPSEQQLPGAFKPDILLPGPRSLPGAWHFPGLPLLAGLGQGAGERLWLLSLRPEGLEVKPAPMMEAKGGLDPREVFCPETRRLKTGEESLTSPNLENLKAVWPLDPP
Summed up: as §1

Assay [3] concerns the target T3, ETS2 (Homo sapiens, UniProt P15036 1-469).
T3 sequence: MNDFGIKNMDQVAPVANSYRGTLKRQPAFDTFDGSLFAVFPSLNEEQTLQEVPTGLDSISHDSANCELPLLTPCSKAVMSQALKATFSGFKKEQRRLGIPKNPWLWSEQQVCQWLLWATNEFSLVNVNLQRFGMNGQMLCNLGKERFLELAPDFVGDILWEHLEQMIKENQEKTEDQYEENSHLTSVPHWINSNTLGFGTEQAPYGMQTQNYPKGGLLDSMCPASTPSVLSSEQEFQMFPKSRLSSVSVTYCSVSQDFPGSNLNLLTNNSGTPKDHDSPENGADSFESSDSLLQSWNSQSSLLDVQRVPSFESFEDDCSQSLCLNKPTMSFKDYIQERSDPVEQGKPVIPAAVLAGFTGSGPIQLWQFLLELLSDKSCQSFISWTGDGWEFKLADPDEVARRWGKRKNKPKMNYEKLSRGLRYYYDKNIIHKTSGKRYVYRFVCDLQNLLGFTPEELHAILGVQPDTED
In short, it runs like this:
as §1

Assay [4] deals with T4, SPDEF (Homo sapiens, UniProt O95238 1-335).
T4 sequence: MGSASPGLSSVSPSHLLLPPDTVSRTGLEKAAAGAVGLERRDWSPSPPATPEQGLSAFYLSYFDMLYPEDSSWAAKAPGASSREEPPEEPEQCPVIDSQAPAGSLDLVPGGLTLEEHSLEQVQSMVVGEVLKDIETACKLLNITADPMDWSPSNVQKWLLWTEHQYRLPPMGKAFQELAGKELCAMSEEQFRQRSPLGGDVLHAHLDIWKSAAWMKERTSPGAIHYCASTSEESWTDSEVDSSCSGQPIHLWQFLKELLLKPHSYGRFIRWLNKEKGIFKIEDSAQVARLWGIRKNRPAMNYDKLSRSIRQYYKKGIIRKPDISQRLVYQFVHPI
Summed up: as §1

The target in assay [5] is T5, ETV7 (Homo sapiens, UniProt Q9Y603 1-341).
T5 sequence: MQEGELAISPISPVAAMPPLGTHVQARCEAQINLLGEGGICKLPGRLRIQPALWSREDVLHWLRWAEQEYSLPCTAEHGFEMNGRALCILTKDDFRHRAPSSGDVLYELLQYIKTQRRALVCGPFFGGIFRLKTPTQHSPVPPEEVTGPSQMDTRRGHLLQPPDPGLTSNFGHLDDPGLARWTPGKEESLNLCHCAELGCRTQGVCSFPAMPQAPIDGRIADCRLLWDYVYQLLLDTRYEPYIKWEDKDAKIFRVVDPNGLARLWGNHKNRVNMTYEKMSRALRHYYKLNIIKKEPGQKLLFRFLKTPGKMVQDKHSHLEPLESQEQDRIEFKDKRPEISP
In short, it runs like this:
as §1

The target in assay [6] is T6, ELF5 (Homo sapiens, UniProt Q9UKW6-2 1-255).
T6 sequence: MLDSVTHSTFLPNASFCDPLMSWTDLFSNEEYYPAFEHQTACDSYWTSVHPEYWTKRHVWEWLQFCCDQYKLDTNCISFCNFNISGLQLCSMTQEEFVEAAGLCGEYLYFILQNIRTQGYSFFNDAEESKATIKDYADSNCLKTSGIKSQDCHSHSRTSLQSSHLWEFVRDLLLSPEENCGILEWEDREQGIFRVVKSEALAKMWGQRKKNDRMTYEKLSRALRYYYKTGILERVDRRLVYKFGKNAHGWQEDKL
In short, it runs like this:
as §1

Assay [7] concerns the target T7, ETV3 (Homo sapiens, UniProt P41162-2 1-143).
T7 sequence: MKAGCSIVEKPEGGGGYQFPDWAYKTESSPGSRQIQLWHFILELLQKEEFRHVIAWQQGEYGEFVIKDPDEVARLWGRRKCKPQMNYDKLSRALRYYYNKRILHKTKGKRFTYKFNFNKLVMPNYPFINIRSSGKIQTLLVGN
In short, it runs like this:
as §1

Assay [8] deals with ETV6 (Homo sapiens, UniProt P41212 1-452). Summed up:
as §1

ETV6, sequence (P41212 whole entry): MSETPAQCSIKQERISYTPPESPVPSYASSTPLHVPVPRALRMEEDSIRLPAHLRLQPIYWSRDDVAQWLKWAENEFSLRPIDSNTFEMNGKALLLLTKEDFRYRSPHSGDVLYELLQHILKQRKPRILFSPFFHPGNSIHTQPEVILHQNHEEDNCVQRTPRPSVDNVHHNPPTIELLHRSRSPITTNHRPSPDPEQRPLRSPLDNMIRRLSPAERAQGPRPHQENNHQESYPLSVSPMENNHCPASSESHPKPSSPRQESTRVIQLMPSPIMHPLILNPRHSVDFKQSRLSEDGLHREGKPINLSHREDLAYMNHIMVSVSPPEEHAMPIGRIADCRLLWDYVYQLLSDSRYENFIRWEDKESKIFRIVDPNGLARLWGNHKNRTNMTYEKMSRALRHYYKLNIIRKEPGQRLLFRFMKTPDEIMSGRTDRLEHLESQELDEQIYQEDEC

As for CCGTCA, the binding signal in assay [1] is 1.08 fold enrichment (6-mer frequency, TF over GST control); in assay [2], 1.28 fold enrichment (6-mer frequency, TF over GST control); in assay [3], 1.28 fold enrichment (6-mer frequency, TF over GST control); in assay [4] it was 1.38 fold enrichment (6-mer frequency, TF over GST control); in assay [5], 1.26 fold enrichment (6-mer frequency, TF over GST control); in assay [6] it was 1.22 fold enrichment (6-mer frequency, TF over GST control). Moreover, the binding signal in assay [7] was 1.19 fold enrichment (6-mer frequency, TF over GST control); in assay [8], 1.25 fold enrichment (6-mer frequency, TF over GST control).
In the case of CGTTAC, the binding signal in assay [1] is 1.16 fold enrichment (6-mer frequency, TF over GST control); in assay [2], 1.18 fold enrichment (6-mer frequency, TF over GST control); in assay [3] it was 1.23 fold enrichment (6-mer frequency, TF over GST control); in assay [4] it was 1.1 fold enrichment (6-mer frequency, TF over GST control); in assay [5] it was 1.11 fold enrichment (6-mer frequency, TF over GST control); in assay [6] it was 1.15 fold enrichment (6-mer frequency, TF over GST control). The binding signal was 1.14 fold enrichment (6-mer frequency, TF over GST control) in assay [7] and 1.12 fold enrichment (6-mer frequency, TF over GST control) in assay [8].
On to CCGCCC, for which the binding signal in assay [1] was 1.21 fold enrichment (6-mer frequency, TF over GST control); in assay [2] it was 1.36 fold enrichment (6-mer frequency, TF over GST control); in assay [3], 1.29 fold enrichment (6-mer frequency, TF over GST control); in assay [4], 1.27 fold enrichment (6-mer frequency, TF over GST control); in assay [5] it was 1.19 fold enrichment (6-mer frequency, TF over GST control); in assay [6], 1.38 fold enrichment (6-mer frequency, TF over GST control). Besides, the binding signal in assay [7] was 1.36 fold enrichment (6-mer frequency, TF over GST control); in assay [8], 1.39 fold enrichment (6-mer frequency, TF over GST control).
GCCCGC: the binding signal in assay [1] was 1.11 fold enrichment (6-mer frequency, TF over GST control); in assay [2], 1.09 fold enrichment (6-mer frequency, TF over GST control); in assay [3] it was 1.02 fold enrichment (6-mer frequency, TF over GST control); in assay [4] it was 1.04 fold enrichment (6-mer frequency, TF over GST control); in assay [5], 1.13 fold enrichment (6-mer frequency, TF over GST control); in assay [6] it was 1.1 fold enrichment (6-mer frequency, TF over GST control). For the same sequence, the binding signal is 1.16 fold enrichment (6-mer frequency, TF over GST control) in assay [7] and 1.07 fold enrichment (6-mer frequency, TF over GST control) in assay [8].
For CACATT, the binding signal was 1.33 fold enrichment (6-mer frequency, TF over GST control) in assay [1]; 1.17 fold enrichment (6-mer frequency, TF over GST control) in assay [2]; 1.2 fold enrichment (6-mer frequency, TF over GST control) in assay [3]; 1.18 fold enrichment (6-mer frequency, TF over GST control) in assay [4]; 1.18 fold enrichment (6-mer frequency, TF over GST control) in assay [5]; 1.13 fold enrichment (6-mer frequency, TF over GST control) in assay [6]. The binding signal was 1.12 fold enrichment (6-mer frequency, TF over GST control) in assay [7] and 1.15 fold enrichment (6-mer frequency, TF over GST control) in assay [8].
As to CTTTCA, the binding signal is 1.44 fold enrichment (6-mer frequency, TF over GST control) in assay [1]; 1.38 fold enrichment (6-mer frequency, TF over GST control) in assay [2]; 1.31 fold enrichment (6-mer frequency, TF over GST control) in assay [3]; 1.26 fold enrichment (6-mer frequency, TF over GST control) in assay [4]; 1.33 fold enrichment (6-mer frequency, TF over GST control) in assay [5]; 1.4 fold enrichment (6-mer frequency, TF over GST control) in assay [6]. The binding signal in assay [7] is 1.39 fold enrichment (6-mer frequency, TF over GST control); in assay [8] it was 1.24 fold enrichment (6-mer frequency, TF over GST control).
